# Experimental data taken from article PMC7862700, “An all-to-all approach to the identification of sequence-specific readers for epigenetic DNA modifications on cytosine”.
# Assays:
# Assay in all cases: DAPPL (digital affinity profiling via proximity ligation, sequencing); 10 mM Tris-HCl pH 7.5, 50 mM NaCl, 1 mM DTT, 4% glycerol, room temperature, 30 min; GST-TFs on glutathione beads, 16-mer random dsDNA library, 0.1% formaldehyde crosslink after washing; high values mean tight binding
# FLI1 = target: T1, FLI1 (Homo sapiens, UniProt Q01543 1-452); details: protein: recombinant; tags: N-terminal GST; dsDNA, one strand shown
# T1 sequence: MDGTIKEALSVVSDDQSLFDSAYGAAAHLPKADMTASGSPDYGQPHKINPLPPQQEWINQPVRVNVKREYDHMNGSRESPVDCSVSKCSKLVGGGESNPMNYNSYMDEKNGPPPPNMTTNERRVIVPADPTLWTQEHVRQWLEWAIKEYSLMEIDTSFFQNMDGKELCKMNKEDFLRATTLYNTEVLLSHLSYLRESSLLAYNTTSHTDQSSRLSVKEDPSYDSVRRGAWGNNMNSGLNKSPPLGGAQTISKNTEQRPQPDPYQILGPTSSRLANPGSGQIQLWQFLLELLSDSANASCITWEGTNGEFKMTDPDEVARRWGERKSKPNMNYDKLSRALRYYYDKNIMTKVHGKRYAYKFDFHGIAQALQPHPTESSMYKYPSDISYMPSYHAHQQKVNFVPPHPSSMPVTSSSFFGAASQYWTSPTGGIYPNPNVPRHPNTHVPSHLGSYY
# Outline: (§1)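 Binding signal is defined as a hexamer's read frequency for one factor over its frequency for the tag-only sample. To obtain reads, GST-fused human transcription factors were expressed in yeast, captured on glutathione beads, barcoded with DNA and pooled with that sample. Pools met 200 nmole of a 16-mer random double-stranded DNA library in Tris/NaCl/DTT/glycerol buffer for 30 min at room temperature before washing, 0.1% formaldehyde crosslinking, proximity ligation (BsaI/T4 ligase, 1 h, 37 °C), PCR and Illumina NextSeq500 sequencing.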
# ELK1 = target: T2, ELK1 (Homo sapiens, UniProt P19419 1-428); details: protein: recombinant; tags: N-terminal GST; dsDNA, one strand shown
# T2 sequence: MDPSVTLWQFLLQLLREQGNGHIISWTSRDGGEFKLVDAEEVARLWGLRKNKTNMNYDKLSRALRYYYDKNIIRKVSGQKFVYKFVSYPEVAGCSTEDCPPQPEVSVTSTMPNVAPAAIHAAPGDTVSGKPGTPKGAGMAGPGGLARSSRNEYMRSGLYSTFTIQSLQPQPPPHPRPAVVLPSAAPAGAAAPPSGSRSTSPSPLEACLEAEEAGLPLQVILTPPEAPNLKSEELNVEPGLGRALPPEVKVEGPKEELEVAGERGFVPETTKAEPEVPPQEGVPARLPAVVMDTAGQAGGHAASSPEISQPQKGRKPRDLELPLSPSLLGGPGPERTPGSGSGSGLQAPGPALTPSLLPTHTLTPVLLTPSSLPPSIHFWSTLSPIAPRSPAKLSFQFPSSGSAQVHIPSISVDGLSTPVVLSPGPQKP
# Outline: as §1
# GABPA = target: T3, GABPA (Homo sapiens, UniProt Q06546 1-454); details: protein: recombinant; tags: N-terminal GST; dsDNA, one strand shown
# T3 sequence: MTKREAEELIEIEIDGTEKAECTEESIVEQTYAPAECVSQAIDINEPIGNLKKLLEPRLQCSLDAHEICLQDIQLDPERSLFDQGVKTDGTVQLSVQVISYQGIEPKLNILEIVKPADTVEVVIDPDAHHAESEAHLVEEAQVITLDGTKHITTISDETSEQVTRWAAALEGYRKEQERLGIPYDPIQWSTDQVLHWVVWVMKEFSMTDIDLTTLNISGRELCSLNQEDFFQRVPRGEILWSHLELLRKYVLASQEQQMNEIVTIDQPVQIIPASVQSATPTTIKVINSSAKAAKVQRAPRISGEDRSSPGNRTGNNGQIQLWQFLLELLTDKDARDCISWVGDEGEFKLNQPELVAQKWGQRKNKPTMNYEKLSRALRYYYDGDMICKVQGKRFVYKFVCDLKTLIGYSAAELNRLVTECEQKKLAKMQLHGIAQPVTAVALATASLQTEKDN
# Outline: as §1
# ERG = target: T4, ERG (Homo sapiens, UniProt P11308 1-479); details: protein: recombinant; tags: N-terminal GST; dsDNA, one strand shown
# T4 sequence: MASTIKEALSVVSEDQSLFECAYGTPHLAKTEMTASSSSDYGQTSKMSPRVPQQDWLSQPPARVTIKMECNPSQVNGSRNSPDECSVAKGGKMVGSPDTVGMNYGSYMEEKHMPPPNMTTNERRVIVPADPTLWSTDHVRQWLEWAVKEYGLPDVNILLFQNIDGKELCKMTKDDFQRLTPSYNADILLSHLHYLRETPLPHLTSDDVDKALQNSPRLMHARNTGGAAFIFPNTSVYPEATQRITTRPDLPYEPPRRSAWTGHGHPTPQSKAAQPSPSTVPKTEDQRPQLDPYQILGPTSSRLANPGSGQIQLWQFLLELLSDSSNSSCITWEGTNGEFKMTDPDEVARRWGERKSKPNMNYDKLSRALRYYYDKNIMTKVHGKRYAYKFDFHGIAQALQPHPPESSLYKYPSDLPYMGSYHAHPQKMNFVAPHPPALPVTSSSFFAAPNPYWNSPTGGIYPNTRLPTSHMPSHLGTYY
# Outline: as §1
# ELF1 = ELF1 (Homo sapiens, UniProt P32519 1-619); details: protein: recombinant; tags: N-terminal GST; dsDNA, one strand shown
# Outline: as §1
# EHF = target: T5, EHF (Homo sapiens, UniProt Q9NZC4 1-300); details: protein: recombinant; tags: N-terminal GST; dsDNA, one strand shown
# T5 sequence: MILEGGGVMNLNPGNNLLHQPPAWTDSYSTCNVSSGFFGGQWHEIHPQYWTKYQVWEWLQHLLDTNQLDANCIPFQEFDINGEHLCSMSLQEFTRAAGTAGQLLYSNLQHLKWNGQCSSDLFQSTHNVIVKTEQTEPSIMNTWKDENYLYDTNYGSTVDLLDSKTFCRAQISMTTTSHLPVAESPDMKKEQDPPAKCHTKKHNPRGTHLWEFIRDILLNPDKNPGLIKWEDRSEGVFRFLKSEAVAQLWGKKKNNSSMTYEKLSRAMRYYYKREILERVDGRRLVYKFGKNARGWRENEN
# Outline: as §1
# SPI1 = SPI1 (Homo sapiens, UniProt P17947 1-270); details: protein: recombinant; tags: N-terminal GST; dsDNA, one strand shown
# Outline: as §1
# SPIB = SPIB (Homo sapiens, UniProt Q01892 1-262); details: protein: recombinant; tags: N-terminal GST; dsDNA, one strand shown
# Outline: as §1
# ELK3 = target: T6, ELK3 (Homo sapiens, UniProt P41970 1-407); details: protein: recombinant; tags: N-terminal GST; dsDNA, one strand shown
# T6 sequence: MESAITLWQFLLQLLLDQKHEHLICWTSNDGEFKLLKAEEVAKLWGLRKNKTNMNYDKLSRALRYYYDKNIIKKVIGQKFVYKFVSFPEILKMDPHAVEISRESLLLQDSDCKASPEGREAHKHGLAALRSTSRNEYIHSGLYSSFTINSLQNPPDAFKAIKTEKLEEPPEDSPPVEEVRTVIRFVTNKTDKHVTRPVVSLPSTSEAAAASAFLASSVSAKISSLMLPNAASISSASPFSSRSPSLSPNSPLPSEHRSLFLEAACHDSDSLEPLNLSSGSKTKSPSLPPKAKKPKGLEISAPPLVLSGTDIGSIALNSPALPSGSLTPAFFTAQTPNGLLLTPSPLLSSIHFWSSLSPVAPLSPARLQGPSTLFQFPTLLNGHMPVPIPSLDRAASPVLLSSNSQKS
# Outline: as §1
# FEV = target: T7, FEV (Homo sapiens, UniProt Q99581 1-238); details: protein: recombinant; tags: N-terminal GST; dsDNA, one strand shown
# T7 sequence: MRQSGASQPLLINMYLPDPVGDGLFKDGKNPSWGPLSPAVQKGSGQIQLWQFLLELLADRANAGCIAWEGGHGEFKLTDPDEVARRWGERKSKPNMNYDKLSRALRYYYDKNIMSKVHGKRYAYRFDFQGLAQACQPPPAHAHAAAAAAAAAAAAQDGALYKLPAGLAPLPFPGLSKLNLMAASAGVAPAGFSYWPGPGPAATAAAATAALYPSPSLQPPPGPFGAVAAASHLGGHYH
# Outline: as §1
# ETV5 = ETV5 (Homo sapiens, UniProt P41161 1-510); details: protein: recombinant; tags: N-terminal GST; dsDNA, one strand shown
# Outline: as §1
# HSF1 = HSF1 (Homo sapiens, UniProt Q00613 1-529); details: protein: recombinant; tags: N-terminal GST; chain copies: 3; dsDNA, one strand shown
# Outline: as §1
# SPIC = target: T8, SPIC (Homo sapiens, UniProt Q8N5J4 1-248); details: protein: recombinant; tags: N-terminal GST; dsDNA, one strand shown
# T8 sequence: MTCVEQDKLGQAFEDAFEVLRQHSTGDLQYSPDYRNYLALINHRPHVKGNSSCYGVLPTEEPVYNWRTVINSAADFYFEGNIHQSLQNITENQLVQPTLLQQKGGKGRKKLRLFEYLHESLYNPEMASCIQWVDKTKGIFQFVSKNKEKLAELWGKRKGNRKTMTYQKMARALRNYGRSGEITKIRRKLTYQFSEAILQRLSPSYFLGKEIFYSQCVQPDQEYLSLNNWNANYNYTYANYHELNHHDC
# Outline: as §1
# ELF4 = ELF4 (Homo sapiens, UniProt Q99607 1-663); details: protein: recombinant; tags: N-terminal GST; dsDNA, one strand shown
# Outline: as §1
# ELK4 = target: T9, ELK4 (Homo sapiens, UniProt P28324-2 1-405); details: protein: recombinant; tags: N-terminal GST; dsDNA, one strand shown
# T9 sequence: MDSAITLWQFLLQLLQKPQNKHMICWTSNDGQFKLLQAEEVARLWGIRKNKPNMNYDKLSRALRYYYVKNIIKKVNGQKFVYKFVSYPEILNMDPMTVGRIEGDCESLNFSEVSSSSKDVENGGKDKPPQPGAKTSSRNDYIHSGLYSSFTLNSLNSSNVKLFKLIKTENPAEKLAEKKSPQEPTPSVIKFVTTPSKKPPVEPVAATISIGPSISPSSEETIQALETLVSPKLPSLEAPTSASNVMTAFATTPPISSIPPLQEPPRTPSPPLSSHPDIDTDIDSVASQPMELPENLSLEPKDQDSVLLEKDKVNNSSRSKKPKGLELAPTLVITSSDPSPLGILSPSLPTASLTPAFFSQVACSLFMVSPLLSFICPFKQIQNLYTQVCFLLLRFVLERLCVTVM
# Outline: as §1
# ETV2 = target: T10, ETV2 (Homo sapiens, UniProt O00321 1-342); details: protein: recombinant; tags: N-terminal GST; dsDNA, one strand shown
# T10 sequence: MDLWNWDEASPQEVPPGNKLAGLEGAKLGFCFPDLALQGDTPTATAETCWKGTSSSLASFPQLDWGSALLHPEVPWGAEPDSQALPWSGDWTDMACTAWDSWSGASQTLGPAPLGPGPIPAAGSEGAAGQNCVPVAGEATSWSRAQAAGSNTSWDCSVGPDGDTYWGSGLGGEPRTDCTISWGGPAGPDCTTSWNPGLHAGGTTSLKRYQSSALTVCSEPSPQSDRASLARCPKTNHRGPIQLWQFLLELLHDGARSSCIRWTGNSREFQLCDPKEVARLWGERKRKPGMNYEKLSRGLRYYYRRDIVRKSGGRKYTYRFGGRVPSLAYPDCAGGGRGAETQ
# Outline: as §1
# ELF3 = target: T11, ELF3 (Homo sapiens, UniProt P78545 1-371); details: protein: recombinant; tags: N-terminal GST; dsDNA, one strand shown
# T11 sequence: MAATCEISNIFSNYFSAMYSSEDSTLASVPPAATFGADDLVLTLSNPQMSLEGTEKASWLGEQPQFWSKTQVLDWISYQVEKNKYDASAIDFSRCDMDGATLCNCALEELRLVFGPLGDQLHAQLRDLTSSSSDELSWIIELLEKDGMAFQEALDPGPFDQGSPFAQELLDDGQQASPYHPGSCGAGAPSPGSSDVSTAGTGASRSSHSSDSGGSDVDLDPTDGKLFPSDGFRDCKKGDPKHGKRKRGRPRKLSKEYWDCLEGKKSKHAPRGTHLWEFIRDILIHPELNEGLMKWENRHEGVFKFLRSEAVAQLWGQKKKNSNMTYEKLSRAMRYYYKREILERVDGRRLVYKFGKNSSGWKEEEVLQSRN
# Outline: as §1
# CRX = CRX (Homo sapiens, UniProt O43186 1-299); details: protein: recombinant; tags: N-terminal GST; dsDNA, one strand shown
# Outline: as §1
# ETV1 = ETV1 (Homo sapiens, UniProt P50549 1-477); details: protein: recombinant; tags: N-terminal GST; dsDNA, one strand shown
# Outline: as §1
# Chain of CRX (O43186 whole entry): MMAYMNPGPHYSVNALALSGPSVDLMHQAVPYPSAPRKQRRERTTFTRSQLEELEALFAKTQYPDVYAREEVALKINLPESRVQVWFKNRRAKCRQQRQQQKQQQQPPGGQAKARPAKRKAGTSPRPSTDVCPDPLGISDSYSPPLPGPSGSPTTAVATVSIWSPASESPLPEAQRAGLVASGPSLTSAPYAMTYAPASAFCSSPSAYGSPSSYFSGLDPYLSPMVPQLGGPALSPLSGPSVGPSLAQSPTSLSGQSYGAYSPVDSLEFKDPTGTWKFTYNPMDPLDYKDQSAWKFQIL
# Chain of ELF1 (P32519 whole entry): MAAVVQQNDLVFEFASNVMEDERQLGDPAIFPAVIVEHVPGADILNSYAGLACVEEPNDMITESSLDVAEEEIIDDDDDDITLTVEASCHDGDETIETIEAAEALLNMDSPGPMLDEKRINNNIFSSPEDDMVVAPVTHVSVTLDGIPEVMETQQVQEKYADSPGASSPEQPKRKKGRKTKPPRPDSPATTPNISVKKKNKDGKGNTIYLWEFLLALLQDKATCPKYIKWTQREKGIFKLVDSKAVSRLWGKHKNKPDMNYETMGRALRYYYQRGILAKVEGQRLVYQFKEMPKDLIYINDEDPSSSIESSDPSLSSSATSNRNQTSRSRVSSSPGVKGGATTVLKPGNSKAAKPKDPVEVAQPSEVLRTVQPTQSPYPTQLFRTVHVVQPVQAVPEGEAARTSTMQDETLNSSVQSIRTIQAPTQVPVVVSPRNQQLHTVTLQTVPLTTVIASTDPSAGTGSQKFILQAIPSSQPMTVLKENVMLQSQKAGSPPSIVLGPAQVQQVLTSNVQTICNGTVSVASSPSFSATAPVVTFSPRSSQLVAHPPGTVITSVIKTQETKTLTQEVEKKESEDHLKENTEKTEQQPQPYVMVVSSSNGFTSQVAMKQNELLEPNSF
# Chain of ELF4 (Q99607 whole entry): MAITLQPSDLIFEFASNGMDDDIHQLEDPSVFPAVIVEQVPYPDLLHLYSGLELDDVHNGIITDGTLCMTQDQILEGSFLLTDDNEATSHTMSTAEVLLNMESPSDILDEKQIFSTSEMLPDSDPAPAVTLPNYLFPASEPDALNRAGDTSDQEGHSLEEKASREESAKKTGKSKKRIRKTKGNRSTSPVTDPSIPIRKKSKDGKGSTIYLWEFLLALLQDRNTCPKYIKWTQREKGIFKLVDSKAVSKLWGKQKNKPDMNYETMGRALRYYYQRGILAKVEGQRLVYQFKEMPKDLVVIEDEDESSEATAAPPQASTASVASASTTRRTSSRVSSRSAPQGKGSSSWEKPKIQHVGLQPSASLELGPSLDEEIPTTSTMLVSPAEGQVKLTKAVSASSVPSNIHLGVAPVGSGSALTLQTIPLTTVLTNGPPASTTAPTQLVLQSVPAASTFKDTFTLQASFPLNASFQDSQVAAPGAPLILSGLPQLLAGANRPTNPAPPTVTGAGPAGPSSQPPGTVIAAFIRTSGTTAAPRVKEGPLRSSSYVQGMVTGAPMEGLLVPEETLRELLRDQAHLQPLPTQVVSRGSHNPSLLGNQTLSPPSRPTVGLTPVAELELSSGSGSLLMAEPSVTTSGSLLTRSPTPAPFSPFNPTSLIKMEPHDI
# Chain of ETV5 (P41161 whole entry): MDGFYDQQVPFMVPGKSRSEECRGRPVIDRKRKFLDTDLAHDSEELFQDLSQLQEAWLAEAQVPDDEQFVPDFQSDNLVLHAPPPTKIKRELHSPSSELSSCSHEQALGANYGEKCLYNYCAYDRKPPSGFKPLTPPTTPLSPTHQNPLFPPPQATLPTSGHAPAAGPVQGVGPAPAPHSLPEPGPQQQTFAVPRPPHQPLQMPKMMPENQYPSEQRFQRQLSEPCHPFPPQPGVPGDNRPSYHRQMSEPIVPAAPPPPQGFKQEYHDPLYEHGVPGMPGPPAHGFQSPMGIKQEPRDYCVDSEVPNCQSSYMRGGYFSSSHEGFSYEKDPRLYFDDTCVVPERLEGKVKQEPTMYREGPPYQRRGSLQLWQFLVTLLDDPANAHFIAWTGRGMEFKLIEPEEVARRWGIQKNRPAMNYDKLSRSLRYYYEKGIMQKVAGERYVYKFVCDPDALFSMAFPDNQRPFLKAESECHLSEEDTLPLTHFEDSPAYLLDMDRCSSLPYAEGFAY
# Chain of ETV1 (P50549 whole entry): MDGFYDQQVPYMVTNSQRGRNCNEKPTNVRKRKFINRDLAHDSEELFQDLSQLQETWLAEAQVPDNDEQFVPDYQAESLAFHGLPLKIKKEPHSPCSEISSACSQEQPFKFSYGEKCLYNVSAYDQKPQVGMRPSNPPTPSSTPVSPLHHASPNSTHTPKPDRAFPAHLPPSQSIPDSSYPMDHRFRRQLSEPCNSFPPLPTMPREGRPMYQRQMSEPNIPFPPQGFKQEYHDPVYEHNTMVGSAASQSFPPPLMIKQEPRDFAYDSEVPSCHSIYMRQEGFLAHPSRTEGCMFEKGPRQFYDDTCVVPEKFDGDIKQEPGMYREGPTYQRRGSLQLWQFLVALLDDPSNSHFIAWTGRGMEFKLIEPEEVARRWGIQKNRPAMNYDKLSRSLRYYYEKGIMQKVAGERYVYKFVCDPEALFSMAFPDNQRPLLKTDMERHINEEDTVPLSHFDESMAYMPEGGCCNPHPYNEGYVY
# Chain of SPIB (Q01892 whole entry): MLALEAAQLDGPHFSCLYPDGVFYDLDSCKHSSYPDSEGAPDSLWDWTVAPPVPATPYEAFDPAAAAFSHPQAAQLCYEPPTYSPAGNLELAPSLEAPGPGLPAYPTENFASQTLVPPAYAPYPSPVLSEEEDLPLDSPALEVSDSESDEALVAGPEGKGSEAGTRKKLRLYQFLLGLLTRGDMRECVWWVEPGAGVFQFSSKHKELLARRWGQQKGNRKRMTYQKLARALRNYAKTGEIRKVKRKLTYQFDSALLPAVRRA
# Chain of HSF1 (Q00613 whole entry): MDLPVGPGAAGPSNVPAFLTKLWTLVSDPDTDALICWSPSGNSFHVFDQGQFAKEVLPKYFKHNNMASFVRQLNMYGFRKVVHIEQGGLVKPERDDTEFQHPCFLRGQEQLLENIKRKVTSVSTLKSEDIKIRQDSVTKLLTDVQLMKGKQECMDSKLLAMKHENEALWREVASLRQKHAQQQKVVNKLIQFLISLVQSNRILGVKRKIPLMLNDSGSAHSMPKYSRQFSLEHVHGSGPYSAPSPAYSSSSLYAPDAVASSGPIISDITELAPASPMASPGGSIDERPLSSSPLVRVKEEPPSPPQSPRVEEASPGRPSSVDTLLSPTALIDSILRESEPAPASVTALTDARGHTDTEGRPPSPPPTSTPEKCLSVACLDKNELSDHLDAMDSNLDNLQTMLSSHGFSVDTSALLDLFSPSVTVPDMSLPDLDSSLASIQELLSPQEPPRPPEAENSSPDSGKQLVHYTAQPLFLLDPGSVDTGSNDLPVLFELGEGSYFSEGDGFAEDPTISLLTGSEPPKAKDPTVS
sequence,measurement,setting,value
GATTCT,binding signal,FLI1,"1.28 fold enrichment (6-mer frequency, TF over GST control)"
same,binding signal,ELK1,"1.22 fold enrichment (6-mer frequency, TF over GST control)"
same,binding signal,GABPA,"1.29 fold enrichment (6-mer frequency, TF over GST control)"
same,binding signal,ERG,"1.21 fold enrichment (6-mer frequency, TF over GST control)"
same,binding signal,ELF1,"1.26 fold enrichment (6-mer frequency, TF over GST control)"
same,binding signal,EHF,"1.26 fold enrichment (6-mer frequency, TF over GST control)"
same,binding signal,SPI1,"1.3 fold enrichment (6-mer frequency, TF over GST control)"
same,binding signal,SPIB,"1.27 fold enrichment (6-mer frequency, TF over GST control)"
same,binding signal,ELK3,"1.33 fold enrichment (6-mer frequency, TF over GST control)"
same,binding signal,FEV,"1.13 fold enrichment (6-mer frequency, TF over GST control)"
same,binding signal,ETV5,"1.18 fold enrichment (6-mer frequency, TF over GST control)"
same,binding signal,HSF1,"2.08 fold enrichment (6-mer frequency, TF over GST control)"
same,binding signal,SPIC,"1.11 fold enrichment (6-mer frequency, TF over GST control)"
same,binding signal,ELF4,"1.19 fold enrichment (6-mer frequency, TF over GST control)"
same,binding signal,ELK4,"1.36 fold enrichment (6-mer frequency, TF over GST control)"
same,binding signal,ETV2,"1.15 fold enrichment (6-mer frequency, TF over GST control)"
same,binding signal,ELF3,"1.05 fold enrichment (6-mer frequency, TF over GST control)"
same,binding signal,CRX,"1.58 fold enrichment (6-mer frequency, TF over GST control)"
same,binding signal,ETV1,"1.25 fold enrichment (6-mer frequency, TF over GST control)"
